Experiment in all cases: DAPPL (digital affinity profiling via proximity ligation, sequencing); 10 mM Tris-HCl pH 7.5, 50 mM NaCl, 1 mM DTT, 4% glycerol, room temperature, 30 min; GST-TFs on glutathione beads, 16-mer random dsDNA library, 0.1% formaldehyde crosslink after washing; high values mean tight binding
For one assay, the target named is T1, FEV (Homo sapiens, UniProt Q99581 1-238).
T1 sequence: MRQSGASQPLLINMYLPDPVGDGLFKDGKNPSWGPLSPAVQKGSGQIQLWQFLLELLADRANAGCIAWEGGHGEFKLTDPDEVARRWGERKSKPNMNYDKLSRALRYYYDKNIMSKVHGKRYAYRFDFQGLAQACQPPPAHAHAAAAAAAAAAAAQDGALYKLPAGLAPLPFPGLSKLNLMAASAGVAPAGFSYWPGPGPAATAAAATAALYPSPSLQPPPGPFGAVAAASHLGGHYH
The conditions noted are these: protein: recombinant; tags: N-terminal GST; dsDNA, one strand shown. In short, it runs like this:
(§1)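 Human transcription factors fused to GST were expressed in yeast, captured on glutathione beads, given DNA barcodes and pooled with a GST-only negative control. Pools were incubated with 200 nmole of a 16-mer random double-stranded DNA library in Tris/NaCl/DTT/glycerol buffer at room temperature for 30 min. They were then washed, crosslinked with 0.1% formaldehyde, proximity-ligated (BsaI/T4 ligase, 1 h, 37 °C), PCR-amplified and sequenced on an Illumina NextSeq500. Binding signal is each 6-mer's read frequency for a factor divided by its frequency for the GST control.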

For the next assay, the target named is ETV5 (Homo sapiens, UniProt P41161 1-510). The conditions noted are these: protein: recombinant; tags: N-terminal GST; dsDNA, one strand shown. An outline of the steps: as §1
For a further assay, the target named is HSF1 (Homo sapiens, UniProt Q00613 1-529). The note with it: protein: recombinant; tags: N-terminal GST; chain copies: 3; dsDNA, one strand shown. In short, it runs like this:
as §1

For the next assay, the target named is T2, SPIC (Homo sapiens, UniProt Q8N5J4 1-248).
T2 sequence: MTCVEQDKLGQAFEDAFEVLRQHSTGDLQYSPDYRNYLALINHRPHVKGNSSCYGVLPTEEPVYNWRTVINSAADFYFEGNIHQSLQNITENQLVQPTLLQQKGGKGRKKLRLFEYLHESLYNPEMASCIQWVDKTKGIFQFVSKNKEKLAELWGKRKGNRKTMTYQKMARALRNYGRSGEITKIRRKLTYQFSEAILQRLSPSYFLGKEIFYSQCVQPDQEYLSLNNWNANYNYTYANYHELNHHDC
The conditions noted are these: protein: recombinant; tags: N-terminal GST; dsDNA, one strand shown. An outline of the steps:
as §1

Another assay concerns the target ELF4 (Homo sapiens, UniProt Q99607 1-663). The conditions noted are these: protein: recombinant; tags: N-terminal GST; dsDNA, one strand shown. An outline of the steps: as §1
Another assay deals with T3, ELK4 (Homo sapiens, UniProt P28324-2 1-405).
T3 sequence: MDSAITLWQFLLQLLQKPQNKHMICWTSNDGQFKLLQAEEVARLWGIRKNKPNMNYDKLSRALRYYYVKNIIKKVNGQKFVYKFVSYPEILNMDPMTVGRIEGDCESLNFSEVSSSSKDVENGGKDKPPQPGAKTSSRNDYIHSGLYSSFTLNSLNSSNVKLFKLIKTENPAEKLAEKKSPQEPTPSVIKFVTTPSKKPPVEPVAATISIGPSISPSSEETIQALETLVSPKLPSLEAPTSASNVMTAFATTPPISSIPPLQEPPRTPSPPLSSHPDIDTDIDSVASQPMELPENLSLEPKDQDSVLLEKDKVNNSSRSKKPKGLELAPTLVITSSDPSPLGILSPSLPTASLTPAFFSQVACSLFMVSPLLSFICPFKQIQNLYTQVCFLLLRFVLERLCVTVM
The note with it: protein: recombinant; tags: N-terminal GST; dsDNA, one strand shown. An outline of the steps:
as §1

A further assay concerns the target T4, ETV2 (Homo sapiens, UniProt O00321 1-342).
T4 sequence: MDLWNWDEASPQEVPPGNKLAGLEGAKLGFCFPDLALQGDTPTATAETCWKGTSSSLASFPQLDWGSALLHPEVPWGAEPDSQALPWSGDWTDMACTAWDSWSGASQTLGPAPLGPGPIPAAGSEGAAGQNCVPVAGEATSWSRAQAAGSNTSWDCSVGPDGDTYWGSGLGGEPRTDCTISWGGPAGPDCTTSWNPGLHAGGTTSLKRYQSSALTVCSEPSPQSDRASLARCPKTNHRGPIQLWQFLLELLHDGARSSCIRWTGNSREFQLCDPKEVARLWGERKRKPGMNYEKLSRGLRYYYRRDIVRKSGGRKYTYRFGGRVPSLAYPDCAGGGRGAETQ
The note with it: protein: recombinant; tags: N-terminal GST; dsDNA, one strand shown. An outline of the steps:
as §1

The target of the next assay is T5, ELF3 (Homo sapiens, UniProt P78545 1-371).
T5 sequence: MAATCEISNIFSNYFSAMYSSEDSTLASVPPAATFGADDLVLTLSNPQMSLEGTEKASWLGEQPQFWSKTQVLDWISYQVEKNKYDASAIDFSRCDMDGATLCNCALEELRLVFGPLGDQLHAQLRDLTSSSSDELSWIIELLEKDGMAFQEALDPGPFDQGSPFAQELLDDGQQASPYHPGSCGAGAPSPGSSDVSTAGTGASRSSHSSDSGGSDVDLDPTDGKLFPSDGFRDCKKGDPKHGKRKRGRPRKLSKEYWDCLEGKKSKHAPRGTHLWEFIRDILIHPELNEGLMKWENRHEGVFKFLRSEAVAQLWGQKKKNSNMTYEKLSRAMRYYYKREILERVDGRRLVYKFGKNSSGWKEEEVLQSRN
The conditions noted are these: protein: recombinant; tags: N-terminal GST; dsDNA, one strand shown. An outline of the steps:
as §1

The next assay concerns the target CRX (Homo sapiens, UniProt O43186 1-299). The conditions noted are these: protein: recombinant; tags: N-terminal GST; dsDNA, one strand shown. In short, it runs like this: as §1
A further assay concerns the target ETV1 (Homo sapiens, UniProt P50549 1-477). The conditions noted are these: protein: recombinant; tags: N-terminal GST; dsDNA, one strand shown. In short, it runs like this:
as §1

In a further assay the target is T6, ERF (Homo sapiens, UniProt P50548 1-548).
T6 sequence: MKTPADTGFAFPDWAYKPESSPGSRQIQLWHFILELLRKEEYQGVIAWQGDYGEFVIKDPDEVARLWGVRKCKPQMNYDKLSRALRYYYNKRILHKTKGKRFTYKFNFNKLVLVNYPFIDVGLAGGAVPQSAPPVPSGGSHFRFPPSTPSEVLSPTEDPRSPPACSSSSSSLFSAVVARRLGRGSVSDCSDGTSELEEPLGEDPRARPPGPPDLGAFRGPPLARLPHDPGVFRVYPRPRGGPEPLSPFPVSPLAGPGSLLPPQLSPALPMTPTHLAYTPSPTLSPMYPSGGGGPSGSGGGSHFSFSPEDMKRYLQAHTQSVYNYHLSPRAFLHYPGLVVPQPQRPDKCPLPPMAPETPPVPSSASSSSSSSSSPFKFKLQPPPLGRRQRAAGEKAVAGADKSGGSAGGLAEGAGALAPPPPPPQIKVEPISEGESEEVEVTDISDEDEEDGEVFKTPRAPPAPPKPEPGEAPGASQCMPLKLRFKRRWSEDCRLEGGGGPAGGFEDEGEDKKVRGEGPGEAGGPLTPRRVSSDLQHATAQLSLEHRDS
The note with it: protein: recombinant; tags: N-terminal GST; dsDNA, one strand shown. In short, it runs like this:
as §1

The next assay has as its target T7, ETV3L (Homo sapiens, UniProt Q6ZN32 1-361).
T7 sequence: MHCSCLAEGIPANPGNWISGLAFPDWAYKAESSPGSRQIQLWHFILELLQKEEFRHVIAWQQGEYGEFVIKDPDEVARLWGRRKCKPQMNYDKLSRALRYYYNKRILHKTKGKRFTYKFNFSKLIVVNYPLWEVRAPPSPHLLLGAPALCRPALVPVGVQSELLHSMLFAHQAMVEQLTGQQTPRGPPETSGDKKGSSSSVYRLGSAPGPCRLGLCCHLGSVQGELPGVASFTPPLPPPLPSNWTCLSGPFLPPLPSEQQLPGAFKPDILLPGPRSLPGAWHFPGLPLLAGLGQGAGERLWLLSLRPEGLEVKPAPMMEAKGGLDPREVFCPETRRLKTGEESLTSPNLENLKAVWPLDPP
The note with it: protein: recombinant; tags: N-terminal GST; dsDNA, one strand shown. An outline of the steps: as §1

Another assay has as its target T8, ETS2 (Homo sapiens, UniProt P15036 1-469).
T8 sequence: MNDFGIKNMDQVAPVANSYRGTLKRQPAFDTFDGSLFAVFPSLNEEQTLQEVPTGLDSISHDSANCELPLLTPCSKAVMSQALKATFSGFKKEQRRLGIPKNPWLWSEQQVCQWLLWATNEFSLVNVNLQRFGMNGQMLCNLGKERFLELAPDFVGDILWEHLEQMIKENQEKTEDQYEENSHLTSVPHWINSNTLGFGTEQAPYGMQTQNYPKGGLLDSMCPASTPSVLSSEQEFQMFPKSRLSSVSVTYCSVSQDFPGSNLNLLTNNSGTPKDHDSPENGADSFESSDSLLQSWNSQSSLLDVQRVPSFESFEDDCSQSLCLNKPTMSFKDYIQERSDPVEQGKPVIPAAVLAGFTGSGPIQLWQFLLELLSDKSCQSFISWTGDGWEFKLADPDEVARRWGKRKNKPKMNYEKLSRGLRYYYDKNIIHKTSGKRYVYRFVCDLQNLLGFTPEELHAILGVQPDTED
The note with it: protein: recombinant; tags: N-terminal GST; dsDNA, one strand shown. In short, it runs like this: as §1

For the next assay, the target named is T9, SPDEF (Homo sapiens, UniProt O95238 1-335).
T9 sequence: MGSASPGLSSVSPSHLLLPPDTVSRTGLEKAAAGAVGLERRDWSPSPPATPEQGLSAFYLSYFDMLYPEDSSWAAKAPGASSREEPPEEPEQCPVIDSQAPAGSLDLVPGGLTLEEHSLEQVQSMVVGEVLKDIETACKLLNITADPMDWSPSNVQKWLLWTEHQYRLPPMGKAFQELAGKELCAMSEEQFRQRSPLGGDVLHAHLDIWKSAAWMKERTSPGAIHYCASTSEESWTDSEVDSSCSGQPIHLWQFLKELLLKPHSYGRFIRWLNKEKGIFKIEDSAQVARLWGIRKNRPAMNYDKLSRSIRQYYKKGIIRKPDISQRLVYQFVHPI
The note with it: protein: recombinant; tags: N-terminal GST; dsDNA, one strand shown. In short, it runs like this:
as §1

For a further assay, the target named is T10, ETV7 (Homo sapiens, UniProt Q9Y603 1-341).
T10 sequence: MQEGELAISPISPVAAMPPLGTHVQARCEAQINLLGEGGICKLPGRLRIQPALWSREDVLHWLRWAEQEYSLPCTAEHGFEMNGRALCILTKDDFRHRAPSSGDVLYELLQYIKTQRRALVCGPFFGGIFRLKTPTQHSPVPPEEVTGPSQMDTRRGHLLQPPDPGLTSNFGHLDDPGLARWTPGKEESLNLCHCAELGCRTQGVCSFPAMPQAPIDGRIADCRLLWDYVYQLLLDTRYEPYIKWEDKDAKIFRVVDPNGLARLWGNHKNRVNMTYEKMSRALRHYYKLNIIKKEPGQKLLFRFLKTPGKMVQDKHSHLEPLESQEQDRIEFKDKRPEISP
The note with it: protein: recombinant; tags: N-terminal GST; dsDNA, one strand shown. An outline of the steps: as §1

The target of a further assay is T11, ELF5 (Homo sapiens, UniProt Q9UKW6-2 1-255).
T11 sequence: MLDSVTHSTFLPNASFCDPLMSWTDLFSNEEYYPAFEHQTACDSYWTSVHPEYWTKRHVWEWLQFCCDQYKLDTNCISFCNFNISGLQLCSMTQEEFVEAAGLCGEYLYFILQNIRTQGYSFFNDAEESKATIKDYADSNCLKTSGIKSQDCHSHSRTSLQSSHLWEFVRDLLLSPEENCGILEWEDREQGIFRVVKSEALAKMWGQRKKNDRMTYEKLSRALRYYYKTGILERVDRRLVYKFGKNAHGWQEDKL
The note with it: protein: recombinant; tags: N-terminal GST; dsDNA, one strand shown. An outline of the steps: as §1

For a further assay, the target named is T12, ETV3 (Homo sapiens, UniProt P41162-2 1-143).
T12 sequence: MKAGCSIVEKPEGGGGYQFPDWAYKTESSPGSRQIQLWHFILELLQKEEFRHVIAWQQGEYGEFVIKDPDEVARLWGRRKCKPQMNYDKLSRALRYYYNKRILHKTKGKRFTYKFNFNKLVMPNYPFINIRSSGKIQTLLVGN
The conditions noted are these: protein: recombinant; tags: N-terminal GST; dsDNA, one strand shown. An outline of the steps:
as §1

A further assay has as its target ETV6 (Homo sapiens, UniProt P41212 1-452). The note with it: protein: recombinant; tags: N-terminal GST; dsDNA, one strand shown. In short, it runs like this:
as §1

Sequence of ETV1 (P50549 whole entry): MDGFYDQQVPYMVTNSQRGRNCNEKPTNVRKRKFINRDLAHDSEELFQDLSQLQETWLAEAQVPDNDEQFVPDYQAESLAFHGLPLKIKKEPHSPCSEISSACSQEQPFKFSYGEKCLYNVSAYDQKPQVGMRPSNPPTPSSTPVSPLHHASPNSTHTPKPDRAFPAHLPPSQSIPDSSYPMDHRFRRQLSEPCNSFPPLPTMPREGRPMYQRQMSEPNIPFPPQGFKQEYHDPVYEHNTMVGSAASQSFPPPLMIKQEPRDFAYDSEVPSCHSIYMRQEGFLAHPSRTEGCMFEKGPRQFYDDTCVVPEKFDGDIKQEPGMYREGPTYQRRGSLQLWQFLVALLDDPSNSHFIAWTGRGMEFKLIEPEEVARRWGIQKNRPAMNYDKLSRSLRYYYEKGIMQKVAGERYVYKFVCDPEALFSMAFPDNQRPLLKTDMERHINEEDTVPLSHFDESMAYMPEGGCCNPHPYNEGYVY
Sequence of ETV5 (P41161 whole entry): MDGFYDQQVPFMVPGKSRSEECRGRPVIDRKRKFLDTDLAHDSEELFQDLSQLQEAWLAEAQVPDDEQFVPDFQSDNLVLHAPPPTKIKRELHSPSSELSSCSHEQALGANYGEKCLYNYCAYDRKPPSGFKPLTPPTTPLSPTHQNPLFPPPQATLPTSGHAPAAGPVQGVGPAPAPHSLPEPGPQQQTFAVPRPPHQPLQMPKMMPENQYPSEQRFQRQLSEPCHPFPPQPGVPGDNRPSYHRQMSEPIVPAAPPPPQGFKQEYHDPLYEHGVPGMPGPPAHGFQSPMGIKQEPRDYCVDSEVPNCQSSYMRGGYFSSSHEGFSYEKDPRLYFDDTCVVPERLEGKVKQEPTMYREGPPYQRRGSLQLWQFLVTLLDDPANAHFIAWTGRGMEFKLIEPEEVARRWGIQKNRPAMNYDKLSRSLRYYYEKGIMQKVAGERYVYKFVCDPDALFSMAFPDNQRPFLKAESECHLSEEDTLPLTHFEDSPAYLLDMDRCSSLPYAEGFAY
Sequence of ETV6 (P41212 whole entry): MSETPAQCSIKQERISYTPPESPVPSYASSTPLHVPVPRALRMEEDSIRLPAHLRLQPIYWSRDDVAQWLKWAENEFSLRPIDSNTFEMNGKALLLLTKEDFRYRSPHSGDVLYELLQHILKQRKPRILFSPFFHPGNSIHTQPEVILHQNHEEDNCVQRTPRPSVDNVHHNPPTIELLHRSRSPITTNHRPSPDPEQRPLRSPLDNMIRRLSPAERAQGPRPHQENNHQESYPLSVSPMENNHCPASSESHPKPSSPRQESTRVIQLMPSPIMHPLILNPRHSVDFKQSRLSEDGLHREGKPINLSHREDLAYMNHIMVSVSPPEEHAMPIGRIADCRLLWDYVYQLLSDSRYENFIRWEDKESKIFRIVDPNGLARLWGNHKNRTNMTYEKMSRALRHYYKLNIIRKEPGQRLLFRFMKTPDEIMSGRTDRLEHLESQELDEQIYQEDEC
Sequence of HSF1 (Q00613 whole entry): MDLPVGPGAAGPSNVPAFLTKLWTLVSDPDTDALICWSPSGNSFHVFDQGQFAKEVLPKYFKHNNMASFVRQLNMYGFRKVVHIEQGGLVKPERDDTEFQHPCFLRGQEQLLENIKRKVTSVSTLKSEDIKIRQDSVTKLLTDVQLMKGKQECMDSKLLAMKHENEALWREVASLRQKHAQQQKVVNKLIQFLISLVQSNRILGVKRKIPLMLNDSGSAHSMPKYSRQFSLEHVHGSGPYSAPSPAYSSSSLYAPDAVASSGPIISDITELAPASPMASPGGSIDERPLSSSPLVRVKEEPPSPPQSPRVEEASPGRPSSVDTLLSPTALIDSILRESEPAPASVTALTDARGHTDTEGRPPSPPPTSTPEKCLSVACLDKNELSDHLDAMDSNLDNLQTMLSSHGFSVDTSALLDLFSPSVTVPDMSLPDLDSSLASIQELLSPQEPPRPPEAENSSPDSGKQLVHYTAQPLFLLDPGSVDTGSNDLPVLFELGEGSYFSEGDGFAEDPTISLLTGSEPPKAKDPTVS
Sequence of CRX (O43186 whole entry): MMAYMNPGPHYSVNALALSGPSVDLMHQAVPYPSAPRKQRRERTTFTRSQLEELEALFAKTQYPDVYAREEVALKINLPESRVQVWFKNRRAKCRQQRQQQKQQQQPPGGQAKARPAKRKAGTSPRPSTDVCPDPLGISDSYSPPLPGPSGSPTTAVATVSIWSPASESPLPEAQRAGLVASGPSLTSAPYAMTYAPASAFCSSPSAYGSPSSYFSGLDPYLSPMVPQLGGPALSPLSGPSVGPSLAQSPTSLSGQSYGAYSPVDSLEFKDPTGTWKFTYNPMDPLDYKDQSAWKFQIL
Sequence of ELF4 (Q99607 whole entry): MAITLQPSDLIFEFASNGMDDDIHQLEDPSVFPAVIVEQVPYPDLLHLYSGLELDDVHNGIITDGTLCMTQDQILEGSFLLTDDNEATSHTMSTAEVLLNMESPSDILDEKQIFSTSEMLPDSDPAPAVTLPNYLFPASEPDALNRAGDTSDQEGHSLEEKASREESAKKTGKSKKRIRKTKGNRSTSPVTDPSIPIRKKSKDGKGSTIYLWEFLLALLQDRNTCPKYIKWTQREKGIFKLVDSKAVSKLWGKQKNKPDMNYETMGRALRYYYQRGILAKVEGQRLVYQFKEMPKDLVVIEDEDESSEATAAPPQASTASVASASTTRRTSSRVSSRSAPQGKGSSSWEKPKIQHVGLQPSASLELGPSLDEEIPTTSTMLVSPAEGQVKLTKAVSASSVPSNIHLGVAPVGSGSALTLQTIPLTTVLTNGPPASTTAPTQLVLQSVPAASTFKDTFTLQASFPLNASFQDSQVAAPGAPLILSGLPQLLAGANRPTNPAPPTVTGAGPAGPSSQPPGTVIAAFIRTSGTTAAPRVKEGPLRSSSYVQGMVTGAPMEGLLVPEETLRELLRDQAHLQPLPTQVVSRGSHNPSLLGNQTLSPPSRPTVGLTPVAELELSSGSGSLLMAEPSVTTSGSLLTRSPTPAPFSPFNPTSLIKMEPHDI

Regarding TCTCCC, the binding signal with FEV is 1.7 fold enrichment (6-mer frequency, TF over GST control); with ETV5, 1.64 fold enrichment (6-mer frequency, TF over GST control); with HSF1, 1.65 fold enrichment (6-mer frequency, TF over GST control); with SPIC it was 1.51 fold enrichment (6-mer frequency, TF over GST control); with ELF4 it was 1.78 fold enrichment (6-mer frequency, TF over GST control); with ELK4, 1.63 fold enrichment (6-mer frequency, TF over GST control). In addition, the binding signal is 1.54 fold enrichment (6-mer frequency, TF over GST control) with ETV2; 1.78 fold enrichment (6-mer frequency, TF over GST control) with ELF3; 1.7 fold enrichment (6-mer frequency, TF over GST control) with CRX; 1.78 fold enrichment (6-mer frequency, TF over GST control) with ETV1; 1.89 fold enrichment (6-mer frequency, TF over GST control) in the assay with ERF; 1.61 fold enrichment (6-mer frequency, TF over GST control) with ETV3L. The binding signal in the assay with ETS2 was 1.6 fold enrichment (6-mer frequency, TF over GST control); with SPDEF, 1.6 fold enrichment (6-mer frequency, TF over GST control); in the assay with ETV7, 1.57 fold enrichment (6-mer frequency, TF over GST control); in the assay with ELF5 it was 1.7 fold enrichment (6-mer frequency, TF over GST control); in the assay with ETV3, 1.71 fold enrichment (6-mer frequency, TF over GST control); in the assay with ETV6 it was 1.76 fold enrichment (6-mer frequency, TF over GST control).

Source of the values: article PMC7862700, “An all-to-all approach to the identification of sequence-specific readers for epigenetic DNA modifications on cytosine”.
